Rev-erbA mod = Rev-erb alpha (human) modulation. activity, % at 10 µM. 0.79% of 370,000 active. AID 1259318. Rev-erbα–FITC-DNA binding, fluorescence polarization, 90 min;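 active = activity above about 14%, limit read from the data; passing the limit was not always enough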
ABCB6 inh 2 = human ABCB6 transporter inhibition; 0.19% of 360,000 active; K562-ABCB6 porphyrin accumulation, flow cytometry, 1 h; stronger effect = lower value; fluorescence ratio to DMSO, % at 10 µM; Q9NP58;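 active = fluorescence ratio to DMSO below 75%, the collection mean minus 3 SD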;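 note: signal is porphyrin accumulated inside mitochondria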
VLA-4 inh = inhibition in a human VLA-4 binding assay; P13612; VLA-4 expressing cells, ligand binding flow cytometry; inhibition, % (about 7 µM as worked out from the volumes in the protocol); 0.2% of 330,000 active; AID 2557; in the data active = inhibition above about 50%
Target sequence (P13612 whole entry, looked up): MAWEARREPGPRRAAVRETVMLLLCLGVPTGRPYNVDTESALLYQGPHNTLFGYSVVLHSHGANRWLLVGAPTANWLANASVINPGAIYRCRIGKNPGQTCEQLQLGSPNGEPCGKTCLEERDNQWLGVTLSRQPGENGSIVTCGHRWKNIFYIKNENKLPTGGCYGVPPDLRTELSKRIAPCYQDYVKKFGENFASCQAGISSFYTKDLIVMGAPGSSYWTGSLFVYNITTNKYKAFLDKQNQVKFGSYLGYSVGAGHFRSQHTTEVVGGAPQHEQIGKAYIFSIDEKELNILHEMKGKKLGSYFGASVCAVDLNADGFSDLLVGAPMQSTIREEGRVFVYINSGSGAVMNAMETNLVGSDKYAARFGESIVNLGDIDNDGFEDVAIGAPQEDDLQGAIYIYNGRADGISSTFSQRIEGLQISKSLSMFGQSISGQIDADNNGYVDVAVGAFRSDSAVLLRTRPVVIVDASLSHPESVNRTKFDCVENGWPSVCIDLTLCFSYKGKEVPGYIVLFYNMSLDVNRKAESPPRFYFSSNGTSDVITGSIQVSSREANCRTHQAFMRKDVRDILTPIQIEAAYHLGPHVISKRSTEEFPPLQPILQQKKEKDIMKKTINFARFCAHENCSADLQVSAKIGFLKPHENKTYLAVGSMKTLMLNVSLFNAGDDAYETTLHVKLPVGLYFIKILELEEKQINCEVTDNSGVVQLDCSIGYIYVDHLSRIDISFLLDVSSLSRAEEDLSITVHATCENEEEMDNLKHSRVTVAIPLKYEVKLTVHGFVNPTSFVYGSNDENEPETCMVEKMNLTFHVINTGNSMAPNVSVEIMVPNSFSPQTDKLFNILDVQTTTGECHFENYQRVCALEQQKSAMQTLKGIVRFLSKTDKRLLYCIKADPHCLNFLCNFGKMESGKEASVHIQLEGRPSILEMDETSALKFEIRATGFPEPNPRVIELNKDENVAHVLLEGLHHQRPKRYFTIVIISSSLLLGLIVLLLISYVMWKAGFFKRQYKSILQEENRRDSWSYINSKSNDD
PG9 binder = PG9 antibody binding by small molecule | 0.43% of 360,000 active | inhibition, % at 6.7 µM | TR-FRET gp120-PG9 antibody binding; in the data active = inhibition above about 8.5%
Exocytosis inh = blocks lytic granule exocytosis; 0.66% of 360,000 active; AID 651702; inhibition, % at 10 µM; TALL-104 LAMP-1 surface exposure, flow cytometry; cells stimulated with thapsigargin and PMA;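 active = inhibition above about 55%, limit read from the data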
VLA-4 mod pick = confirmation of allosteric modulators of human VLA-4 integrin. shares compounds with VLA-4 inh. U937 cells, HUTS-21 LIBS mAb binding, flow cytometry; LDV ligand present at threefold Kd. inhibition, % at 6.7 µM. 2% of 1,300 active. AID 2813; in the data active = inhibition above about 40%
Each line names hits and unclear results; the compound was inactive in the other large screens (follow-up assays come after a bar, where shown). An excerpt weighted towards active compounds, which were near 2% of everything screened.

Cc1ccc(CNc2oc(COc3ccccc3Cl)nc2C#N)cc1	none
O=C(C1CCC1)N1CCc2cc(S(=O)(=O)C3CCN(Cc4ccc(F)cc4)CC3)ccc21	none (no result: ABCB6 inh 2, VLA-4 inh, PG9 binder, Exocytosis inh)
COC(=O)[C@]12C[C@H](CC(=O)NCCC(C)C)C(=O)N(CCc3ccc(OC)c(OC)c3)C1=C[C@H](COCc1ccccc1)O[C@@H]2C	none (no result: ABCB6 inh 2, VLA-4 inh, PG9 binder, Exocytosis inh)
Cc1ccc(S(=O)(=O)Nc2ccc(N(C)C)cc2)cc1	none | VLA-4 mod pick inactive
O=C(O)c1cc(-c2ccc(Cl)c(Cl)c2)n(-c2ccccc2)n1	none | VLA-4 mod pick inactive
Cc1ccc(S(=O)(=O)NNC(=O)CCC(=O)Nc2ccc(C)cc2C)cc1	none | VLA-4 mod pick inactive
COc1cccc(CNC(=O)[C@H]2CCCN2C(=O)[C@H]2CCCN2C(=O)c2ccc(F)cc2F)c1	none (no result: ABCB6 inh 2, VLA-4 inh, Exocytosis inh)
COC(=O)[C@H](CC(C)C)N(Cc1cn(CC2CCCCC2)nn1)S(=O)(=O)c1ccc(F)cc1Br	none (no result: ABCB6 inh 2, VLA-4 inh, PG9 binder, Exocytosis inh)
CCOC(=O)c1c(C)n(C)c2ccc(O)c(CN3CCCCC3)c12	none
CN(C)S(=O)(=O)c1cccc(NC(=O)c2cc(-c3cccs3)nn2-c2ccccc2)c1	none | VLA-4 mod pick inactive
O=C1C2C3C=CC(c4ccccc4)(C2C(=O)N1c1cccc(Cl)c1)C1C(=O)N(c2cccc(Cl)c2)C(=O)C31 (stereo not drawn)	VLA-4 inh 56.9 | VLA-4 mod pick inactive
Cn1c(SCC(=O)Nc2nc3ccccc3s2)nnc1-c1ccccc1	none
N#Cc1ccc(NC(=O)c2sc3cc(C(F)(F)F)cnc3c2-c2cccs2)cc1	none
COC(=O)c1ccc(NC(=S)N2CCC(C(N)=O)CC2)cc1	none | VLA-4 mod pick inactive
Nc1nc2c(ncn2[C@@H]2O[C@H](C(=O)NCCc3c[nH]c4ccccc34)[C@@H](O)[C@H]2O)c(=O)[nH]1	none (no result: ABCB6 inh 2, VLA-4 inh, Exocytosis inh)
COc1cccc(-c2sc3ccccc3c2-c2ccc(OCCN3CCCC3)cc2)c1	VLA-4 inh 63.8 | VLA-4 mod pick inactive
O=C(C1CC1)N1CCC(c2nc(-c3ccc(S(=O)(=O)N4CCCC4)cc3)no2)CC1	none
CC(=O)c1c(C)oc2ccc(NS(=O)(=O)c3ccc(O)c(C(=O)O)c3)cc12	none
Cc1[nH]c(C(=O)N/N=C/c2ccc(C(=O)O)cc2)c(C)c1C(=O)N/N=C/c1ccc(C(=O)O)cc1	none
O=C1C(=O)N(Cc2ccc(-c3ccccc3)cc2)c2ccc(OC(F)(F)F)cc21	none (no result: ABCB6 inh 2, VLA-4 inh, PG9 binder, Exocytosis inh)
C#CCN1C[C@@]2(O)CC[C@@H](O)[C@@H](OC)[C@@H]2[C@@]1(C)[C@H](O)CC=C(C)C	none (no result: ABCB6 inh 2, VLA-4 inh, Exocytosis inh)
O=C(Nc1ccc(Cl)cn1)c1ccccc1F	none
COCCNC(=O)/C(C#N)=C1\N=C(NC(=O)c2cccs2)c2ccccc21	none
COc1ccc(N(C(=O)c2cnsn2)C(C(=O)NC2CCCCC2)c2ccncc2)cc1 (stereo not drawn)	none | VLA-4 mod pick inactive
Cn1c2ccccc2c(=O)c2cc(C#CC3(O)CCCCC3)ccc21	none
Cc1ccc(NC(=O)C2CCN(C(=O)c3ccc(Cl)cc3)CC2)nc1	none | VLA-4 mod pick inactive
Cc1ccc(SCC(=O)OCC(=O)NC2CCCCCCC2)cc1	VLA-4 inh 55 | VLA-4 mod pick inactive
COc1ccc2[nH]c3c(Cl)ncnc3c2c1	none | VLA-4 mod pick inactive
Cc1ccc(S(=O)(=O)N2CCOCC2)cc1NC(=O)COC(=O)c1ccccc1OCc1c(C)noc1C	none | VLA-4 mod pick inactive
C=CCN(CC#Cc1ccc(C(F)(F)F)cc1)CC=C	none (no result: ABCB6 inh 2, VLA-4 inh, PG9 binder, Exocytosis inh)
COc1cccc(-c2sc3ccc(OC)cc3c2-c2ccc(OCCN3CCCC3)cc2)c1	none (no result: Rev-erbA mod, VLA-4 inh, PG9 binder) | VLA-4 mod pick inactive
C/C=C/C=C/C(=O)c1cc(C)c(OC(=O)CNC(=O)OC(C)(C)C)c(C)c1O	none (no result: ABCB6 inh 2, VLA-4 inh, Exocytosis inh)
COc1ccc(C(=O)N(Cc2ccco2)Cc2cccs2)c(O)c1	VLA-4 inh 54.5 | VLA-4 mod pick inactive
CC(C)(C)c1ccc(C(=O)NCCCN2CCN(CCCNC(=O)c3ccc(C(C)(C)C)cc3)CC2)cc1	none | VLA-4 mod pick inactive
S=C1NC[C@H](Cc2ccccc2)N1CC1CCN(CCCC2CCCCC2)CC1	none (no result: ABCB6 inh 2, VLA-4 inh, Exocytosis inh)
CN1C(=O)[C@@]2(O[C@H]3C=CC=CN3C3=C2C(=O)CCC3)c2cccc(Br)c21	none (no result: ABCB6 inh 2, VLA-4 inh, Exocytosis inh)
CCOCCCNC(=O)/C(C#N)=C/c1cc(Br)c(O)c(Br)c1	none (no result: Rev-erbA mod, VLA-4 inh, PG9 binder) | VLA-4 mod pick inactive
NS(=O)(=O)c1cccc(NC(=O)Nc2ccccc2)c1	none | VLA-4 mod pick inactive
O=C(Nc1ccc(Br)cc1)Nc1ccccc1Cl	none | VLA-4 mod pick inactive
COC(=O)c1cc2c(C)c(C)c3ccccn3c-2c1C(=O)OC	none
COC(=O)c1ccccc1NC(=O)C1CCN(C(=O)c2cc(OC)c(OC)c(OC)c2)CC1	none | VLA-4 mod pick inactive
COc1ccccc1NS(=O)(=O)c1cc(NC(=O)CNC(=O)c2ccccc2)ccc1C	VLA-4 inh 53 | VLA-4 mod pick inactive
CC(C)CN1C(=O)C[C@]2(C(=O)N(C)c3ccc(NC(=O)c4cc(F)ccc4F)cc32)C1c1ccccc1 (stereo partly drawn)	none (no result: ABCB6 inh 2, VLA-4 inh, PG9 binder, Exocytosis inh)
Cc1ccc(S(=O)(=O)N2CCC(C(=O)Nc3ccc4c(c3)OCO4)CC2)cc1	none
O=C(COC(=O)c1c(F)cccc1Cl)NCC1CCCCC1	none | VLA-4 mod pick inactive
Cc1cc2nc3c(c(=O)n2[nH]1)CCCC3	VLA-4 inh 91 | VLA-4 mod pick inactive
O=C(COC(=O)c1ccccc1Br)Nc1ccc(F)cc1	none | VLA-4 mod pick inactive
O=S1(=O)c2ccc(Br)cc2OC[C@H](Cc2ccccc2)N1Cc1cn(Cc2ccc(F)cc2)nn1	none (no result: ABCB6 inh 2, VLA-4 inh, PG9 binder, Exocytosis inh)
O=C(O)c1ccc(NC2OC[C@@H](O)[C@H](O)[C@H]2O)cc1 (stereo partly drawn)	VLA-4 inh 58.5 | VLA-4 mod pick inactive
O=C(Nc1ccccc1)OCc1cncs1	none | VLA-4 mod pick inactive
CCOc1ccc(N(CC(=O)Nc2ccc(OC)cc2)S(=O)(=O)c2c(C)[nH]c(=O)[nH]c2=O)cc1	VLA-4 inh 57.3 | VLA-4 mod pick inactive
CN1CCN(C(=O)C2CCC(CNS(=O)(=O)c3cccc4cccnc34)CC2)CC1 (stereo not drawn)	none
COc1ccc(S(=O)(=O)N2CCCc3nc(-c4ccc(Br)cc4)ccc32)cc1	none (no result: ABCB6 inh 2, VLA-4 inh, Exocytosis inh)
COc1ccc(Cc2nc3ccc(S(N)(=O)=O)cc3[nH]2)cc1OC	VLA-4 inh 102.2 (no result: ABCB6 inh 2, Exocytosis inh) | VLA-4 mod pick inactive
O=C(COC(=O)c1ccc(F)cc1)NCC1CCCCC1	VLA-4 inh 50.8 | VLA-4 mod pick inactive
N#Cc1c(-c2ccc(F)cc2)cc(-c2ccccc2)nc1SCC(=O)NCC(=O)O	none
COc1cccc(-c2sc3ccccc3c2-c2ccc(OCCN3CCCCC3)cc2)c1	none (no result: Rev-erbA mod, PG9 binder) | VLA-4 mod pick inactive
CCN(C(=O)Cn1c(=O)oc2ccccc21)c1cccc(C(F)(F)F)c1	none | VLA-4 mod pick inactive
CCOC(=O)c1[nH]c2ccccc2c1NC(C)=O	VLA-4 inh 67.6 | VLA-4 mod pick inactive
C[C@H](Cc1ccccc1)Nc1ncnc2c1ncn2[C@@H]1O[C@H](CO)[C@@H](O)[C@H]1O	VLA-4 inh 59.0 | VLA-4 mod pick inactive
COC(=O)c1sccc1NC(=O)Nc1ccccc1F	none
NC(=O)COC(=O)c1cc(-c2ccco2)nc2ccccc12	none
O=C(COC(=O)c1ccc(O)cc1)Nc1ccccc1	none | VLA-4 mod pick inactive
CCOc1ccc(CN2CCN(Cc3cn(CC)nc3C)CC2CCO)cc1 (stereo not drawn)	none | VLA-4 mod pick inactive

Assay outcomes as filed in PubChem.
